The list is not random: actives were taken first. Their share in the collection is about 6.1%.
ATXN2 expr inh = Primary qHTS for Inhibitors of ATXN expression | Potency, µM (highest dose often 57 µM), hits mostly inhibitors | HEK-293 ATXN2-luciferase reporter, luminescence, 24 h | 360,000 tested, 0.72% active; further: nearly all actives have a fitted effect of over 55% in size
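ATXN2-luciferase reporter cells (luciferase flanked by upstream and downstream ATXN2 gene portions) were treated 24 h at 37 °C with compounds at up to 57 uM. SteadyGlo luminescence gave expression; GF-AFC fluorescence gave viability.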
VP16 counter = VP16 counterscreen qHTS for inhibitors of ROR gamma transcriptional activity; Drosophila S2 Gal4-VP16 UAS-luciferase, luminescence, 20 h; Potency, µM (series often up to 53.6 µM), usual class: inhibitors; 310,000 tested, 3.5% active;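 further: Gal4-VP16 expression switched on by copper sulfate through the metallothionein promoter; nearly all actives have a fitted effect of over 50% in size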
ATXN viability = Viability Counterscreen for Primary qHTS for Inhibitors of ATXN expression | S2 cells (HEK-293 line with an ATXN2-luciferase reporter) viability, CellTiter-Fluor protease fluorescence, 24 h | 400,000 tested, 0.49% active | Potency, µM (highest dose often 56.7 µM), usual class: cytotoxic; further: nearly all actives have a fitted effect of over 40% in size
RORg inh = qHTS for inhibitors of ROR gamma transcriptional activity; Nuclear receptor ROR-gamma (Mus musculus), P51450; Drosophila S2 Gal4-RORgamma UAS-luciferase reporter, 20 h; Potency, µM (series often up to 53.6 µM), most hits filed as inhibitors; 310,000 tested, 5.4% active; AID 2551, 2010; further: nearly all actives have a fitted effect of over 60% in size
Target sequence (P51450 whole entry, looked up, the tested form may be a part): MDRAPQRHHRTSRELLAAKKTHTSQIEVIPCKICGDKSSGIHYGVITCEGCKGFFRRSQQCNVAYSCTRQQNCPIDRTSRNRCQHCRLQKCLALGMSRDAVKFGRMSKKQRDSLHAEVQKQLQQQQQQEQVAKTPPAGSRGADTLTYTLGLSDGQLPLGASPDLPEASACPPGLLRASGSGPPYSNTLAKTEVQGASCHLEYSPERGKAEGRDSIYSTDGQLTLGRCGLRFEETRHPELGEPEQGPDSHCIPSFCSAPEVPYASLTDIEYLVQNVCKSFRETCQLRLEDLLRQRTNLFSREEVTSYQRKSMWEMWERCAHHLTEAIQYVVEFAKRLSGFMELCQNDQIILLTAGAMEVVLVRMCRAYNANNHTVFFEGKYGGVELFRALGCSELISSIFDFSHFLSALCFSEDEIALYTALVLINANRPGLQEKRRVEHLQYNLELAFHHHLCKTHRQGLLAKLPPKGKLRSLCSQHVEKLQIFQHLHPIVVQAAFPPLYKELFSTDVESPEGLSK
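Luciferase reporter read in Schneider cells carrying Gal4-RORγ (mouse) and UAS-Photinus luciferase; cells given compound 1 h before 700 uM copper sulfate induction, then incubated 20 h at ambient temperature.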
HepG2 tox = qHTS for Inhibitors of TGF-b: Cytotox Counterscreen. AID 588856, 2011. Potency, µM (titrated, usually from 46.1 µM), most hits filed as cytotoxic. HepG2 CAGA-GFP viability, ATP luminescence, 18 h. 410,000 tested, 0.76% active
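CellTiter-Glo luminescence gave cytotoxicity after 18 hours at 37 degrees C. The cells were HepG2 CAGA-GFP in 1% FBS DMEM, stimulated with 500 pg/mL TGF-beta after compound addition. %Activity was normalised to no-cell wells (complete cell-killing) and DMSO (no toxicity), and curves were fitted and classified.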
TGFb inhibitor = qHTS for Inhibitors of TGF-b; HepG2 CAGA-GFP TGF-b/SMAD3 reporter, GFP fluorescence, 18 h; TGF-beta stimulated, 500 pg/mL final; Potency, µM (top dose mostly 46.1 µM), hits mostly inhibitors; 410,000 tested, 1.2% active; AID 588855, 2011; further: nearly all actives have a fitted effect of over 65% in size
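HEPG2 CAGA-GFP, 1000 cells/well; 2 h settle, 37 C; cpd via pin tool; TGF-b 500 pg/mL final; 18 h, 37 C; GFP imaging ex488/em500-530; %Activity normalised to -TGF-b and +DMSO controls; CRC fit, curve class.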
Numbers stand for hits; n = inactive; u = inconclusive; x = no result given; ! = not confirmed by another sample; [ ] = another dose, or the depositor's remark. The call rests on the fitted dose curve; in most records, active means well fitted curve in the direction sought with a large enough effect; inconclusive means small, poorly fitted or top-dose-only effect, or another doubt; inactive means no such curve, though single readings can be large; an effect the other way counts as inactive or inconclusive.

SMILES	ATXN2 expr inh	VP16 counter	ATXN viability	RORg inh	HepG2 tox	TGFb inhibitor
O=C(Nc1nccs1)c1ccc(Cl)c(S(=O)(=O)N2CCOCC2)c1	n	u	n	15.8µM	n	u
COc1ccc(CNC(=O)C2(c3cccs3)CCOCC2)cc1	n	x	n	x	n	n
CCOC(=O)Cn1c(=O)n(-c2ccc(Cl)cc2)c2nc(-c3ccc(Cl)cc3)nc(C(N)=O)c21	n	x	n	x	n	n
Cc1ccc(C)c(-n2c3nc(=O)[nH]c(=O)c-3cc3cc([N+](=O)[O-])ccc32)c1	u	11µM	u	10µM	n	u
COc1ccc(-c2cn3c4c(sc3n2)CCCC4)cc1	x	10µM	x	11.2µM	n	n
CCOc1ccccc1CNC(=O)c1c(C)oc2ncnc(N3CCOCC3)c12	x	x	x	x	n	n
Cc1ccc(NC(=O)CSc2nc3ccccc3c(=O)n2CCCN2CCCCC2)cc1C	u	u	x	u	17.8µM	u
CCn1nc(C)cc1C(=O)NCC1Cc2cc(C)cc(-c3ccccc3C(=O)OC)c2O1 (configuration not stated)	x	x	n	x	x	x
Cc1ccc2c(c1)c1c3n2CCN=C3CCC1	n	u	n	11µM	n	n
C=CCC[C@@H](Cc1ccc(F)cc1)C(=O)OC[C@H](Cc1c[nH]c2ccccc12)NC(=O)[C@H](CC=C)CC(=O)N(CCO)Cc1ccccc1	n	x	22µM	x	n	u
O=C1C(Cl)=C(N2CCN(c3ccccc3[N+](=O)[O-])CC2)C(=O)c2ccccc21	n	u	u	n	n	11µM
CCOc1ccc2nc(NC(=O)c3nc(SC(C)C)ncc3Cl)sc2c1	n	x	n	x	n	n
CC(C)COC(=O)c1cccc2c1-c1ccccc1/C2=N\O	n	11µM	u	u	n	14µM
COc1ccc(-n2nc(C(=O)Nc3cc(OC)c(OC)c(OC)c3)c(=O)n(C)c2=O)cc1	x	x	x	x	n	n
Cc1cc(C)cc(NC(=O)N2CCC(CN3CCCCCC3)CC2)c1	x	x	x	x	n	n
O=c1c2ccccc2[nH]c(=S)n1CCCN1CCN(c2ccccc2)CC1	n	10µM	n	7.9µM	n	n
CN(Cc1ccco1)Cc1ccc(O)c2ncccc12	n	x	n	x	n	u
CCN(CC)c1ccc(C(=C2C=CC(=[N+](CC)CC)C=C2)c2ccc(S(=O)(=O)O)cc2S(=O)(=O)[O-])cc1	u	x	u	x	n	n
O=C(c1ccc2c(=O)n(Cc3ccccc3Cl)c(=S)[nH]c2c1)N1CCCC1	n	u	n	11.2µM	n	n
COc1ccc(CCN(Cc2nc3ccccc3c(=O)[nH]2)C(=O)c2ccco2)cc1	n	u	n	13µM	n	n
Cc1n[nH]c(C)c1CCc1nc2c3ccccc3nc(SCC(=O)Nc3ccccc3F)n2n1	n	u	n	u	n	u
COc1ccc(S(=O)(=O)Nc2cccc3cccnc23)cc1	x	x	x	x	n	7.08µM
Cc1c(C(=O)N2CCCCC2c2cccnc2)sc2ncnc(NCc3cccs3)c12 (configuration not stated)	x	x	n	x	x	x
COc1cccc(Cn2c(=O)c(-c3cccc(C#N)c3)nc3cnc(N4CCOCC4)nc32)c1	x	n	x	n	x	x
O=C(O)COc1ccc(/C=N/NC(=O)COc2nsnc2N2CCOCC2)cc1	n	n	n	n	n	n
SMILES	ATXN2 expr inh	VP16 counter	ATXN viability	RORg inh	HepG2 tox	TGFb inhibitor
C/C(=N\NC(N)=S)c1ccc2c(c1)OCCO2	n	u	u	5µM	n	n
COCCCNc1nc(NCc2ccc(C)cc2)c2cnn(C)c2n1	n	x	n	x	n	n
Cc1ccc(N/N=C(\C#N)C(N)=S)cc1C	x	u	u	2.82µM	n	u
Cc1cccnc1NC(=O)c1ccco1	n	x	n	x	n	n
C/C(=N\NC(=O)c1ccccc1)c1cc2cc([N+](=O)[O-])ccc2oc1=O	n	5µM	n	7.9µM	n	n
COc1cccc([C@@H]2Oc3ccc(OC)cc3C(=O)[C@H]2O)c1	n	u	n	13µM!	n	u
Cc1ccc(/C=N/N=C2/NC(=O)C(CC(=O)Nc3ccc(Cl)cc3)S2)o1 (configuration not stated)	n	u	u	11µM	n	n
O=C(NCCc1ccccc1)c1ccc2c(c1)CCN2S(=O)(=O)c1ccc(Cl)cc1	n	x	n	x	n	n
Cn1c(NC(=S)Nc2ccccc2)nc2ccccc21	n	1µM	n	0.5µM	n	n
COc1cccc(NC(=S)NCCC(c2ccccc2)c2ccccc2)c1	n	22.4µM	n	u	n	u
CCc1ccc(-n2c(SCc3ccccc3Cl)nc3[nH]ncc3c2=O)cc1	u	x	u	x	n	u
COc1ccc(Cn2cc3c(-c4ccc(F)cc4)nnc-3c3cc(OC)c(OC)cc32)cc1	32µM	n	n	n	n	n
CSc1ncccc1C(=O)NCC1Cc2cc(F)cc(-c3cncnc3)c2O1 (configuration not stated)	x	x	n	x	x	x
COc1ccc(O[C@H]2C=C[C@@H](c3ccccc3)O[C@H]2COC(=O)CC/C(C)=N\O[C@@H](C)c2cn([C@H](CO)Cc3ccccc3)nn2)cc1	x	n[10 µM]	x	n[10 µM]	x	x
COC(=O)c1cccc(/C=N/NC(N)=S)c1O	x	7.08µM	u	2µM	n	u
CC(=O)NC(c1ccc2ccccc2c1)c1ccc2cccnc2c1O (configuration not stated)	2.8µM	1.6µM	n	5µM	n	u
O=C1/C(=C/c2ccccc2)CCc2ccc(Cl)nc21	u	x	u	x	n	20µM
COCCCNC(=S)NNC(=O)c1ccccn1	u	n	u	14.1µM	n	n
Cc1cccc(C)c1-n1c(C)cc(/C=N/NC(=O)c2ccncc2)c1C	n	2.24µM	n	1.26µM	n	n
Cc1cc(-n2c(SCC(=O)NCc3ccccc3)nc3ccsc3c2=O)ccc1Cl	x	x	x	x	n	n
Cc1ccc(C)c(NC(=S)N/N=C2/CCCCc3ccccc32)c1	n	6.3µM	n	1.6µM	n	n
O=S(=O)(c1ccccc1)N1CCN(S(=O)(=O)c2ccccc2)C1	n	n	n	n	n	n
CCCCC(=O)NC(=S)NNC(=O)CC	n	n	n	7.9µM	n	n
Cc1ccc(CN2C(=O)c3oc4ccc(C)cc4c(=O)c3C2c2ccc(O)cc2)cc1 (configuration not stated)	n	x	n	x	n	n
C=CCNC(=S)NNC(=O)COc1ccc2cc(Br)ccc2c1	n	u	n	3.16µM	n	n
O=C(Nc1nnc(-c2ccc(Cl)cc2)o1)NC1CCCCC1	n	3.5µM	n	u	n	n
